Assay outcomes: PubChem, Broad Institute
Only some compounds are listed: those with a hit (about 3.9% of all), similar ones and a draw of the others.
Glyco luc inh = blocks N-linked glycosylation in D54 reporter cells | D54 ERlucT glycosylation luciferase reporter, 24 h; percent of 100 nM tunicamycin response | reporter increase, % at 12.5 µM | 360,000 tested, 0.23% active;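 active = mean luciferase reporter signal, scaled so untreated is 0 and the glycosylation-blocking control 100, at or above a set limit in every replicate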;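 also: luciferase carries N-glycosylation sites so blocking glycosylation raises the light; 0% = median of neutral control wells and 100% = median of 100 nM tunicamycin wells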
ALR inh = inhibitors of human sulfhydryl oxidase ALR. P55789. purified ALR, DTT oxidation, H2O2 HRP-luminol luminescence. inhibition, % (concentration not given with the values). 290,000 tested, 3.8% active;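 active = mean replicate inhibition above about 79%, with every replicate also reaching it, limit read from the data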
Target sequence (P55789 whole entry, looked up): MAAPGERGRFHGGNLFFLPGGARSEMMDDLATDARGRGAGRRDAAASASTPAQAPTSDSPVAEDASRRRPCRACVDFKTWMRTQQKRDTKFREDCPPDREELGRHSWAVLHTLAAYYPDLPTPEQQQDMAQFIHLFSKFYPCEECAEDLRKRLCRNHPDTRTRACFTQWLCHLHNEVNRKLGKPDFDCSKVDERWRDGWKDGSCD
Mot1-301 SUMO = blocks SUMOylation pathway, rescuing yeast Mot1-301 growth; S. cerevisiae Mot1-301 growth rescue, ATP luminescence, 38.5C; percent above DMSO median, 100 means doubled; growth rescue, % at 18.8 µM; 320,000 tested, 1% active; AID 2716;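 active = every valid replicate shows activation above 250% relative to neutral control wells; inactive = the rest, any valid replicate at or below 250%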;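 also: OY570 slx delta 5 strain wells were the positive control but not used for scaling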
CDK5 p35 inh = CDK5/p35 (human) kinase inhibition | Recombinant CDK5/p35, ADP-Glo luminescence, 60 min | Q00535+Q15078 | 330,000 tested, 0.01% active | AID 488839 | inhibition, % at 10 µM;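 active = highest replicate inhibition of at least 50% and at least 75% of replicates reaching 50%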;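 also: plate controls were DMSO neutral control for no effect and GW8510 at 10 µM for full effect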
NSD2 HMT inh = blocks human histone methyltransferase NSD2 | 310,000 tested, 0.54% active | inhibition, % at 12.5 µM | NSD2 peptide methylation, AlphaScreen, 120 min; in the data active = inhibition above about 50%
CASP6 VEID inh = caspase-6 (human) enzyme inhibition. P55212. purified caspase-6, Z-VEID-R110 cleavage fluorescence. inhibition, % at 12.5 µM. 350,000 tested, 0.53% active;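 active = mean inhibition across replicates at least about 35%, with every replicate also reaching that limit, limit read from the data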;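 also: 0% = median of neutral control wells and 100% = no fluorescence left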
Target sequence (P55212 24-179 limits assumed): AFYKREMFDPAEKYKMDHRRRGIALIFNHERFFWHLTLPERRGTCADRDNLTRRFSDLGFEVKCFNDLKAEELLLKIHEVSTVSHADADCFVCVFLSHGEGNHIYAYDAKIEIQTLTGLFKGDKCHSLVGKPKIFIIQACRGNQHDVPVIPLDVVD
Target sequence (P55212 194-293 limits assumed): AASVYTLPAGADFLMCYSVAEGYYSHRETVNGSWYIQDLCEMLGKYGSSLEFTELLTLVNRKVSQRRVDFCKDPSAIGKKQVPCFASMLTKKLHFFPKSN
* = called active by the depositor; nt = not tested or not shown.

SMILES	Glyco luc inh	ALR inh	Mot1-301 SUMO	CDK5 p35 inh	NSD2 HMT inh	CASP6 VEID inh
CCS(=O)(=O)Nc1ccc2c(c1)C(=O)N(C)[C@@H]1CC[C@H](CC(=O)OC)O[C@@H]1CO2	nt	nt	nt	nt	nt	-0.6
CCN(CC)c1ccc(CNc2ccc3c(c2)ncn3C(C)(C)C)cc1	-1.1	98.8*	-6.6	0.9	nt	-1.2
COc1ccc(S(=O)(=O)N(C)C[C@@H]2Oc3ccc(NC(=O)CCN4CCOCC4)cc3CC(=O)N([C@@H](C)CO)C[C@H]2C)cc1	nt	nt	nt	nt	nt	-2.4
O=[N+]([O-])c1ccc(CNc2ccc(F)cc2)s1	-3.6	98.7*	56.9	-0.9	11.7	1.9
Cc1nc(S(=O)(=O)N2CCN(Cc3cccc(OCCO)c3)CC2)cn1C	nt	nt	nt	nt	nt	0.9
COc1ccc(NC(=S)NNc2ccc(S(=O)(=O)Nc3ccccc3C(=O)O)cc2[N+](=O)[O-])cc1	-1.6	99.4*	-0.5	1.6	nt	15.0
Cc1cccc(NC2=C(NCCO)C(=O)c3ccccc3C2=O)c1	3.7	98.9*	2.9	1.6	41.3	91.5*
COc1ccccc1-c1ccc2c(c1)[C@H]1[C@H](CCN1S(=O)(=O)c1cccc(C)c1)[C@H](CO)N2	nt	nt	nt	nt	nt	1.3
Cc1cccn2cc(-c3ccccc3)nc12	-9.6	nt	12.4	0.1	-4.0	nt
CCCC(=O)Nc1ccc(-c2ccc(NC(=O)CCC)cc2)cc1	1.8	nt	1.9	1.6	-2.1	nt
COc1ccc(S(=O)(=O)N(C)C[C@@H]2Oc3c(NC(=O)Nc4ccc(C(F)(F)F)cc4)cccc3C(=O)N([C@H](C)CO)C[C@@H]2C)cc1	nt	nt	nt	nt	nt	-1.7
c1ccc(Nc2nc(Nc3ccccc3)nc(N3CCNCC3)n2)cc1	-1.3	-17.0	-3.7	-0.2	3.3	-4.2
CC1N(C)c2cc(NC(=O)c3ccco3)ccc2C1(C)C (stereo unspecified)	-2.2	97.6*	2.1	-1.2	3.5	-0.5
NNC(=O)c1ccc2nc(-c3ccc(Br)cc3)cn2c1	116.1*	24.5	43.0	-4.2	-0.6	0.0
CC(C)NC(=O)Nc1ccc2c(c1)CC(=O)N([C@H](C)CO)C[C@H](C)[C@@H](CN(C)Cc1ccc(Oc3ccccc3)cc1)O2	nt	nt	nt	nt	nt	1.9
O=c1n(CCCN2CCN(c3cccc(Cl)c3)CC2)nc2ccccn12	-1.3	93.2*	12.9	0.2	nt	nt
COc1ccc(CNC(=O)COC(=O)c2cc(-c3ccc(Cl)s3)nc3ccccc23)cc1	0.7	-15.9	276.1*	-1.8	-1.4	nt
N#C/C(=C/Nc1ccccc1)c1ccsc1	-0.8	88.9*	-15.2	6.8	1.3	nt
O=C(NCC[C@H]1CC[C@H](NS(=O)(=O)c2cccc(F)c2)[C@H](CO)O1)C1CCC1	nt	nt	nt	nt	nt	1.1
Cc1ccn2c(Nc3ccccc3C)c(-c3cccnc3)nc2c1	-2.6	96.9*	0.4	-0.3	-0.6	-3.1
CC=Cc1ccc2n(c1=O)C[C@@H]1[C@@H](CO)[C@H](C(=O)NCCC)N(CC3CCOCC3)[C@H]21 (mixture of isomers)	nt	nt	nt	nt	nt	2.1
CC(=O)NCCOc1cccc2ccccc12	3.3	-16.3	7.9	0.8	-8.4	nt
CC(=O)N1CCN(C(=O)c2ccc(C)c(S(=O)(=O)N3CCCCC3)c2)CC1	0.5	nt	34.3	-0.5	0.2	1.8
CN1C[C@@H]2[C@H](c3ccccc31)[C@@H](CO)N2Cc1ccccc1	nt	nt	nt	nt	nt	-1.1
CC(=O)c1ccc(Nc2cc(C)nc3c(C)cccc23)cc1	10.1	-12.5	22.4	-1.8	-1.7	4.9
CCCNC(=O)[C@H]1[C@H](CO)[C@H]2Cn3c(cccc3=O)[C@@H]1N2Cc1ccccc1	nt	nt	nt	nt	nt	0.6
O=C(N[C@@H](Cc1ccccc1)C(=O)CCl)OCc1ccccc1	-10.8	97.5*	109.0	-0.2	nt	1.4
COc1ccc(Oc2c(C)nc(SCC(=O)c3ccc(Cl)cc3)[nH]c2=O)cc1	-0.5	88.4*	-16.4	-0.1	1.3	-2.8
COc1ccc(CN(C)C[C@H]2OCCCC[C@H](C)Oc3ccc(NS(=O)(=O)c4ccc(C)cc4)cc3C(=O)N([C@H](C)CO)C[C@H]2C)cc1	nt	nt	nt	nt	nt	-0.4
O=[N+]([O-])c1ccc(N2CCOCC2)nc1	0.7	2.0	7.7	1.5	0.6	nt
